Active and inactive are the calls of the source.
Tests used:
[1] = compound effects on differentiated 3T3-L1 adipocyte viability – cell-based, 3T3-L1 adipocytes, calcein-AM fluorescence, 48 h, basal, profiling panel (AID 1163); details: 3T3-L1 adipocytes viability, higher = more signal
[2] = compound effects on hepatocellular carcinoma cell viability – HepG2, calcein-AM fluorescence, 48 h, basal, profiling panel (AID 1164); details: higher = more signal
[3] = compound effects on multiple myeloma cell viability – MM1S, calcein-AM fluorescence, 48 h, basal, profiling panel (AID 1165); details: higher = more signal;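 note: viability of MM1S multiple myeloma cells under basal unstimulated conditions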
[4] = calcein-AM signal in unstimulated myeloma cells – cell-based, calcein-AM fluorescence, 48 h, PK04 Diversity Set, profiling panel (AID 1166); details: RPMI8226 myeloma viability, higher = more signal;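 note: cells grown under basal conditions without added stimulus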
[5] = JC-1 mitochondrial signal, unstimulated HepG2 cells – cell-based, JC-1 fluorescence, 24 h, 100 nL compound, profiling panel (AID 1167); details: HepG2 mitochondrial potential, higher = more signal
[6] = JC-1 mitochondrial signal, unstimulated adipocytes – cell-based, JC-1 fluorescence, 3T3-L1 adipocytes, 24 h, 100 nL compound, profiling panel (AID 1168); details: JC-1 mitochondrial fluorescence, higher = more signal, called active from +8 up or from −8 down
[7] = JC-1 mitochondrial signal, unstimulated myeloma cells – cell-based, JC-1 fluorescence, RPMI8226, 24 h, 100 nL compound, profiling panel (AID 1169); details: JC-1 mitochondrial potential fluorescence, higher = more signal
[8] = JC-1 mitochondrial signal, unstimulated MM1S myeloma – cell-based, JC-1 fluorescence, 24 h, 100 nL compound, profiling panel (AID 1170); details: MM1S mitochondrial potential, higher = more signal
[9] = resazurin metabolic signal in A549 cells – cell-based, resazurin fluorescence, 24 h, PK04 Diversity Set, profiling panel (AID 1171); details: A549 viability, higher = more signal, called active from +8 up or from −8 down
[10] = resazurin metabolic signal in HepG2 cells – cell-based, resazurin fluorescence, 24 h, PK04 Diversity Set, profiling panel (AID 1172); details: HepG2 viability, higher = more signal
[11] = budding yeast growth changes without added modifier – OD600, strain BY4716, 24 h, basal condition, primary screen (AID 1173); details: S. cerevisiae BY4716 growth, OD600, 24 h; higher = more signal, called active from +8 up or from −8 down
[12] = viability profiling in MM1S myeloma cells – cell-based, resazurin fluorescence, basal, 24 h, PK04 Diversity Set, profiling panel (AID 1174); details: higher = more signal, called active from +8 up or from −8 down
[13] = target: Dihydroorotate dehydrogenase (quinone), mitochondrial (Plasmodium falciparum (isolate 3D7)) (UniProt Q08210); test: inhibition of P. falciparum DHODH – biochemical, C-terminal His tag, absorbance 600 nm, primary screen (AID 1175); details: PfDHODH enzyme, DCIP absorbance 600 nm; higher = more signal, called active from +8 up or from −8 down;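 note: recombinant parasite enzyme with a five histidine tag at its C terminus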
[14] = growth modulation of vineyard yeast isolate – strain RM11-1a, OD600, basal, 24 h, primary screen (AID 1177);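 note: cultures grown under basal conditions with no added stressor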; details: S. cerevisiae RM11-1a growth, OD600, 24 h; higher = more signal, called active from +8 up or from −8 down
[15] = growth of efflux-deficient E. coli DRC39 – strain DRC39, OD650, 24 h, E. coli filamentation inducers, primary screen (AID 1178);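 note: growth measured as culture turbidity by optical density at 650 nm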; details: E. coli DRC39 acrAB, higher = more signal, called active from +8 up or from −8 down
[16] = growth of efflux-deficient E. coli DRC39 – strain DRC39, OD650, 48 h, E. coli filamentation inducers, primary screen (AID 1179);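 note: screen aims at cell division blockers that make cells filament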; details: E. coli DRC39 delta-acrAB growth, higher = more signal, called active from +8 up or from −8 down
[17] = viability profiling in RPMI8226 myeloma cells – cell-based, resazurin fluorescence, basal, 24 h, PK04 Diversity Set, profiling panel (AID 1180); details: higher = more signal;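 note: RPMI8826 multiple myeloma cell line at 5000 cells per well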
[18] = target: E3 ubiquitin-protein ligase XIAP (Homo sapiens) (UniProt P98170); test: small molecules binding XIAP protein – biophysical, small-molecule microarray, fluorescence 635 nm, primary screen (AID 1181); details: higher = more signal;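 note: score merges 667 nm emission and signal to noise over triplicate slides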
[19] = test system: XIP peptide (Xip251-270) binding; test: XIP fragment 251-270 binding compounds – biochemical, small-molecule microarray, fluorescence 635/667 nm, 0.1 µg/mL protein, primary screen (AID 1182); details: fluorescent protein binding, 635 nm, higher = more signal, called active from +8 up or from −8 down
XIP peptide (Xip251-270) = test: compounds binding XIP fragment 251-270 – biochemical, small-molecule microarray, fluorescence 635/667 nm, 0.5 µg/mL protein, primary screen (AID 1183); details: fluorescence 635 nm, higher = more signal

E3 ubiquitin-protein ligase XIAP (Homo sapiens), sequence (P98170 whole entry, looked up, the tested form may be a part): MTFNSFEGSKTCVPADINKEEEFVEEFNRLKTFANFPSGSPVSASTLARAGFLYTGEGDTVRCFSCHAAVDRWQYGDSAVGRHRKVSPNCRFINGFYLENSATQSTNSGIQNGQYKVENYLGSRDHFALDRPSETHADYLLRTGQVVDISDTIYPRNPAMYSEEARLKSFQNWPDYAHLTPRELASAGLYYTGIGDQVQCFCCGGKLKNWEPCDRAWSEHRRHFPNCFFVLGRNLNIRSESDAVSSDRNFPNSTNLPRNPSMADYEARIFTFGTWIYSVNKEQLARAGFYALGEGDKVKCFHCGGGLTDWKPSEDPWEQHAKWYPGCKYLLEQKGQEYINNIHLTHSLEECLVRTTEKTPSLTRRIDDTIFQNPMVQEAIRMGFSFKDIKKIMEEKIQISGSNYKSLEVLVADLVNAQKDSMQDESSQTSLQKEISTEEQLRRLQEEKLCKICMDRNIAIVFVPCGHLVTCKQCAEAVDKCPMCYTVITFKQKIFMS
Dihydroorotate dehydrogenase (quinone), mitochondrial (Plasmodium falciparum (isolate 3D7)), sequence (Q08210 whole entry, looked up): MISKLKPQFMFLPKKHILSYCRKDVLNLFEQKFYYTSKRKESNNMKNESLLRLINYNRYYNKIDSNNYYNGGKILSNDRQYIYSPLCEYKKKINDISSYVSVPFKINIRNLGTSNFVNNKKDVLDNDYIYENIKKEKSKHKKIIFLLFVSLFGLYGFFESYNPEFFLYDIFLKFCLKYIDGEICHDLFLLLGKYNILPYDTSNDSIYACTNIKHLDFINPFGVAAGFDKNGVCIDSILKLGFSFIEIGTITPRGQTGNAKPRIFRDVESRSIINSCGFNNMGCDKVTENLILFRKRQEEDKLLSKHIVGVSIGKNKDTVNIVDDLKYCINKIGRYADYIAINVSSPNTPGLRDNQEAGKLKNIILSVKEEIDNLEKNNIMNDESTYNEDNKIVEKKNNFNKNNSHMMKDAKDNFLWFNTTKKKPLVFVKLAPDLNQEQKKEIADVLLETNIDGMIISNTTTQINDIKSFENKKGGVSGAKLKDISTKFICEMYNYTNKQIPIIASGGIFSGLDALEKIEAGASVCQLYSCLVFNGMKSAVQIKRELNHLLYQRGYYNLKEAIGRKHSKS

| SMILES | z-score [1] | z-score [2] | z-score [3] | z-score [4] | z-score [5] | z-score [6] | z-score [7] | z-score [8] | z-score [9] | z-score [10] | z-score [11] | z-score [12] | composite z-score [13] | z-score [14] | z-score [15] | z-score [16] | z-score [17] | composite z-score [18] | composite z-score [19] | composite z-score (XIP peptide (Xip251-270)) |
| --- | --- | --- | --- | --- | --- | --- | --- | --- | --- | --- | --- | --- | --- | --- | --- | --- | --- | --- | --- | --- |
| C=C(COC)C(=O)CC[C@H](OC(=O)c1ccccc1-c1ccccc1C(=O)O)c1ccccc1OCCO | 0.819 | -0.927 | -1.41 | 0.0361 | 0.618 | 0.819 (inactive) | -0.437 | 0.24 | 0.283 (inactive) | 0.365 | -1.26 (inactive) | 0.732 (inactive) | -1.46 (inactive) | -0.524 (inactive) | 1.54 (inactive) | 0.515 (inactive) | 0.439 | -0.111 | 1.43 (inactive) | 0.356 |
| C[N+](C)(C)CCCCNC(=O)[C@@H]1C[C@@H]2C(=O)NCC(=O)N2[C@@H]1c1cccc(OCCO)c1 | -0.0369 | 0.653 | 0.499 | 0.089 | 1.04 | 0.294 (inactive) | -0.361 | -0.552 | -0.105 (inactive) | 0.165 | -0.0902 (inactive) | 1.38 (inactive) | -27.8 (active) | -1.21 (inactive) | 1.87 (inactive) | 1.77 (inactive) | 0.356 | 0.602 | 0.71 (inactive) | 0.865 |
| O=C(O)[C@H]1C[C@H]2C(=O)N[C@@H](Cc3ccccc3)C(=O)N2[C@H]1c1ccc(O)cc1 | 0.691 | -0.142 | 0.41 | 0.0405 | 1.29 | -0.176 (inactive) | -0.865 | -0.269 | 0.715 (inactive) | 0.833 | -0.145 (inactive) | 0.635 (inactive) | -0.426 (inactive) | -0.44 (inactive) | 0.431 (inactive) | 0.361 (inactive) | 1.04 | 0.117 | 0.3 (inactive) | 0.923 |
| C[N+](C)(C)CCCC[C@@H]1NC(=O)[C@H]2C[C@@H](C(=O)NCCCCCN)[C@@H](c3cccc(OCCO)c3)N2C1=O | 2.1 | -0.468 | -0.433 | -0.649 | 1.31 | 0.0454 (inactive) | -0.773 | 0.0601 | -0.156 (inactive) | -0.148 | -0.26 (inactive) | 1.53 (inactive) | -0.407 (inactive) | -0.286 (inactive) | 0.222 (inactive) | -0.0647 (inactive) | 0.729 | -0.163 | 0.713 (inactive) | 0.608 |
| CC(C)C(=C=CC[C@@H](O)c1ccc(CO)o1)CCO | -0.266 | 0.719 | 0.288 | 0.889 | 0.919 | 0.556 (inactive) | 0.304 | 0.501 | 1.37 (inactive) | 1.32 | -1.13 (inactive) | 1.07 (inactive) | -0.669 (inactive) | -0.332 (inactive) | 2.09 (inactive) | 1.39 (inactive) | 1.18 | -0.0036 | 0.676 (inactive) | -0.514 |
| Cc1ccc(N2C(=O)c3ccccc3[C@](C)(C(=O)NCC(F)(F)F)[C@@H]2c2ccc(CO)cc2)nc1 | 1.45 | 0.529 | -0.436 | -1.45 | -0.106 | -0.603 (inactive) | 0.54 | 1.04 | 0.451 (inactive) | 0.125 | -1.08 (inactive) | 1.57 (inactive) | 0.534 (inactive) | 0.216 (inactive) | 0.24 (inactive) | 0.536 (inactive) | 1.4 | 0.0506 | -0.0838 (inactive) | -0.964 |
| C=CCC(OC(C)=O)[C@@H]1[C@@H](N(Cc2cccc3ccccc23)C(=O)Cc2ccc(OC)cc2)c2cc(OCCCO)ccc2N1C(=O)Cc1ccc(OC)cc1 (stereo not given in full) | 1.47 | 0.691 | 1.76 | -1.55 | 2.38 | 0.847 (inactive) | -0.44 | 0.791 | 0.493 (inactive) | -0.197 | -1.63 (inactive) | 0.844 (inactive) | 0.363 (inactive) | -0.27 (inactive) | 1.51 (inactive) | 0.443 (inactive) | 0.666 | 0.183 | -0.203 (inactive) | -0.665 |
| CC(CO)N1C(=O)[C@@H]2C3C(=O)OCCC/C=C\[C@H]3OC23C=CCN(Cc2ccccc2)C(=O)[C@@H]13 (stereo not given in full) | -0.154 | 0.547 | 2.05 | -0.172 | 0.797 | 1.86 (inactive) | -0.0742 | 0.322 | 0.754 (inactive) | 0.918 | -0.703 (inactive) | 0.462 (inactive) | -0.761 (inactive) | -0.985 (inactive) | 1.6 (inactive) | 1.97 (inactive) | 0.526 | -0.0333 | -0.554 (inactive) | -0.736 |

Source: PubChem BioAssay
